Laboratory results taken from PubChem BioAssay AID651820 (National Center for Advancing Translational Sciences (NCATS), 2012).
Hit rate of the full screen: of about 340,000 compounds, about 12,000 (3.5%) were called active. About 18% were inconclusive and are not listed. Only a selection was taken, and actives are over-represented in it overall. Some compounds were tested as several samples or in several runs, with calls that do not always agree. Values without a mark were called inactive. The call rests on the fitted dose curve; in most records, active means well fitted inhibition curve with a large enough effect; inconclusive means small, poorly fitted or top-dose-only effect, or another doubt; inactive means no such curve, though single readings can be large or run the other way.

test: qHTS Assay for Inhibitors of Hepatitis C Virus (HCV); settings: Huh7.5.1 HCVcc-Cre infection, luciferase reporter, 44 h; series mostly up to 41.8 µM; activity change, negative = inhibition: at the top concentration
Procedure, shortened: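 Infectious HCVcc-Cre (~0.5 moi) was added to cells just after compound, with cells seeded 4 h earlier at 1,000 per well. Luciferase activity after 44 h culture reported infection; substrate was incubated 15 min at room temperature before reading.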
On the % scale 0 is the no-effect control and ±100 the full control effect; potency means the concentration at half of the fitted maximal effect.

Row | Structure (SMILES) | activity change, negative = inhibition | Potency
1 | Cc1cccc(NC(=O)Cn2c(=O)n(Cc3ccccc3)c(=O)c3c(C)c(C)sc32)c1 | – | 10 µM (active)
2 | COc1ccc(CNc2nc3c(c(=O)[nH]c(=O)n3C)n2Cc2ccccc2)cc1 | -2.18% | –
3 | CCOc1c2ccc(C(=O)NC3CCCc4ccccc43)cc2nn1CC (stereo not drawn) | – | 3.55 µM (active)
4 | Cc1nc(Nc2ccccc2F)c2nnn(Cc3ccccc3Cl)c2n1 | 6.92% | –
5 | Cc1nc2ccc(NC(=O)C3CCCCC3)cc2s1 | 15.5% | –
6 | O=C(CCc1ccc(S(=O)(=O)N2CCOCC2)cc1)OCC(=O)c1ccc(Br)cc1 | 8.2% | –
7 | COc1ccc(CCNc2ncnc3nc[nH]c23)cc1OC | – | 11.2 µM (active)
8 | CCOc1cc(/C=N/O)cc(Br)c1OC | – | 8.91 µM (active)
9 | COc1ccc(OCC(=O)NNC(=O)C2CCC2)cc1 | 11% | –
10 | Cc1cccc(N(Cc2ccccc2)C(=O)c2cc(S(=O)(=O)N3CCOCC3)ccc2F)c1 | -3.25% | –
11 | COc1cc2c(cc1OC)CN(C(C)C(=O)Nc1cccc(S(=O)(=O)N3CCOCC3)c1)CC2 (stereo not drawn) | -7.17% | –
12 | O=C(COC(=O)c1ncc(Cl)c(Cl)c1Cl)NCc1ccccc1 | 1.03% | –
13 | CN(C)CCOc1ccc(Cl)cc1C(C)(C)C | 2.11% | –
14 | COc1ccc(NC(=O)CN(C)C(=O)c2cc(-c3ccc(C)o3)nc3ccccc23)cc1 | -21.8% | –
15 | O=C(CCN1CCN(C/C=C/c2ccccc2)CC1)Nc1ccccc1Cl | -5.92% | –
16 | CC1CN(Cc2ccccc2)C(=S)NC1=O (stereo not drawn) | 33.1% | –
17 | CCOc1cc(C(=S)N2CCOCC2)ccc1OS(=O)(=O)c1ccc(Br)cc1 | – | 10 µM (active)
18 | Cc1ccccc1NC(=O)Cn1c(=O)n(CC2CCCO2)c(=O)c2ccccc21 (stereo not drawn) | 14.2% | –
19 | Cc1cn(C2CC(O)C(CO)O2)c(=O)n(CCCc2ccccc2)c1=O (stereo not drawn) | 34.1% | –
20 | CCOC(=O)c1c(-c2ccccc2)oc2ccc(OCC(N)=O)cc12 | – | 10 µM (active)
21 | O=S(=O)(Nc1ccc2ccccc2c1)N1CCCCC1 | -21.3% | –
22 | Cc1cccc(Nc2nnc(SCC(=O)c3c(N)n(C4CC4)c(=O)[nH]c3=O)s2)c1C | -9.86% | –
23 | COC(=O)C1=C(c2ccc(F)cc2F)C[C@@H]2CC[C@H]1N2C(=O)NC1CC1 | 18.2% | –
24 | CC(=O)N1CCCc2cc(S(=O)(=O)N3CCCC(C(=O)NCc4ccc(Cl)cc4)C3)ccc21 (stereo not drawn) | – | 14.1 µM (active)
25 | Cc1ccc(NC(=O)Cn2cnc3c(OCc4ccccc4)ncnc32)cc1C | 4.25% | –
26 | CC1CCCCC12NC(=O)N(CC(=O)OCc1c(F)cccc1Cl)C2=O (stereo not drawn) | 12.2% | –

Row | Structure (SMILES) | activity change, negative = inhibition | Potency
27 | CCOc1ccc(C(=O)CCC(=O)NC2=NCCS2)cc1 | 5.16% | –
28 | COc1ccc(S(=O)(=O)Nc2cccc3c2O[C@H](CN(C)S(=O)(=O)c2ccc(OC)cc2)[C@@H](C)CN([C@H](C)CO)C3=O)cc1 | 13.2% | –
29 | CN(C)[C@@H]1C(=O)C(C(N)=O)=C(O)[C@@]2(O)C(=O)C3=C(O)c4c(O)ccc(Cl)c4[C@@H](O)[C@H]3C[C@@H]12 | 0.778% [at 8.37 µM] | 2.82 µM (active)
30 | COc1ccccc1N1CCN(CC(=O)Nc2ccnn2C2CCCC2)CC1 | -3.97% | –
31 | Cc1cccc(C(=O)NCCCN(C)CCCNC(=O)c2cccc(C)c2)c1 | -16.5% | –
32 | CCc1ccccc1NC(=O)CN(C)C(=O)c1cc(C2CC2)nn1-c1ccccc1 | -18.9% | –
33 | COc1cc(S(=O)(=O)N2CCN(C(=O)C3CC3)CC2)ccc1NC(C)=O | 10.1% | –
34 | CCCn1c(=NC(C)=O)c(C(=O)OCC)cc2c(=O)n3ccccc3nc21 | -22.4% | –
35 | CCCCNC(=O)CSc1nccn1Cc1ccccc1 | 12.3% | –
36 | Cc1cccn2c(=O)c3cc(C#N)c(=NC(=O)c4cccnc4)n(CC4CCCO4)c3nc12 (stereo not drawn) | 2.8% | –
37 | CC1Sc2ccc(C(=O)NCc3ccccc3Cl)cc2NC1=O (stereo not drawn) | 14.3% | –
38 | O=C(c1ccc(Cl)c(S(=O)(=O)N2CCCCCC2)c1)N1CCN(c2ccc(O)cc2)CC1 | -27% | –
39 | Cc1ccc(S(=O)(=O)N2CCN(Cc3cccc(C)c3O)CC2)cc1 | 13.1% | –
40 | CCOc1ccc(-n2c(SCC(=O)Nc3ccc(OC)cc3)nc3sc4c(c3c2=O)CCN(C)C4)cc1 | – | 11.2 µM (active)
41 | Nn1c(SCC(=O)NC2CCCc3ccccc32)nnc1C1CC1 (stereo not drawn) | -12.4% | –
42 | C=CCOC(=O)N1CCC2CC1c1cc(-c3ccc(OC)cc3)ccc12 (stereo not drawn) | 2.52% [at 8.37 µM] | –
43 | CN(C)C(=O)CCc1ccc2c3c([nH]c2c1)[C@]1(CCc2ccccc2)[C@@H](C(=O)N2CCCCC2)C[C@H](CC(=O)NCCC2=CCCCC2)C(=O)N1CC3 | 12.1% | –
44 | COc1cccc(C(=O)NNC(=O)c2cccc(F)c2)c1 | 13.8% | –
45 | C=CCn1c(SCC(=O)Nc2ccc(NC(C)=O)cc2)nc2sc(C)c(C)c2c1=O | -14.7% | –
46 | COc1cccc(NC(=S)N(CCc2c(C)[nH]c3ccccc23)Cc2ccco2)c1 | – | 25.1 µM (active)
47 | N#C/C(=C1/CCCN1)c1ccccn1 | -11.2% | –
48 | Cc1ccc(C(=O)N/C(=C/c2ccc(-c3cccc([N+](=O)[O-])c3)o2)C(=O)NCCCN(C)C)cc1 | – | 11.2 µM (active)
49 | CC1CCCCC1NC(=O)c1cc(=O)[nH]c2ccccc12 (stereo not drawn) | 1.65% | –
50 | COc1cccc(NS(=O)(=O)c2ccc(-c3coc(C)n3)cc2)c1 | -9.58% | –
51 | Cc1cc(NC(=O)c2cc3ccccc3o2)no1 | 0.981% | –
52 | Cc1ccc(C)c(NC(=O)COC(=O)Cn2c(C)csc2=O)c1 | 11.3% | –

Row | Structure (SMILES) | activity change, negative = inhibition | Potency
53 | Cc1ccc(CNC(=O)c2cccc3c2C(=O)c2ccc(N4CCC(C)CC4)cc2S3(=O)=O)cc1 | – | 10 µM (active)
54 | Cc1cccc(NC(=O)N2CC3CC(C2)c2cccc(=O)n2C3)c1 (stereo not drawn) | 18.3% | –
55 | Cc1nn(Cc2ccccc2)c(C)c1C(=O)NCCN1C(=O)S/C(=C\c2ccc(F)cc2)C1=O | -17.6% | –
56 | COc1ccc(S(=O)(=O)N2CCN(c3cnccn3)CC2)cc1 | 16.3% | –
57 | COCCCNC(=O)CSc1nc2ccc(N3CCOCC3)cc2c(=O)n1CCc1ccccc1 | 16.8% | –
58 | O=C(O[C@@H]1[C@H](Cc2ccccc2)NS(=O)(=O)[C@H]2C[C@@H]3C=C[C@]12O3)c1ccccc1Br | 2.29% | –
59 | O=C(NCCCN1CCOCC1)c1ccc2c(c1)N(Cc1cccc(F)c1)C(=O)c1ccccc1S2 | -10.1% | –
60 | CC(=O)NC(CC(=O)Nc1ccc(S(=O)(=O)N2CCOCC2)cc1)c1ccccc1 (stereo not drawn) | -6.34% | –
61 | O=C(CSc1nc(=O)n2ccccc2n1)Nc1ccc2c(c1)OCCO2 | -17.4% | –
62 | C=CC[C@@H](CC(=O)NCCO)C(=O)N[C@H](C)COC(=O)[C@@H](CC=C)CC(=O)OC(C)(C)C | 4.28% | –
63 | COc1ccc(/C=N/Nc2nc3ccccc3o2)cc1OC | -3.83% | –
64 | CC1(C)CC(N2CCN(C(c3ccccc3)c3ccccc3)CC2)=CC(=[N+]2CCCCC2)C1 | – | 3.16 µM (active)
65 | CC(C)CC1(C)NC(=O)N(CC(=O)Nc2ccc3c(c2)OCCO3)C1=O (stereo not drawn) | 5.63% | –
66 | COC(=O)CC(CC(=O)OC)n1cccc1 | 12.6% | –
67 | Brc1cnc2ccccc2c1N1CCCCC1 | -5.44% | –
68 | Cc1noc(C)c1CSCC(=O)Nc1ccc(Br)cc1Cl | -2.49% | –
69 | COc1ccc(NS(=O)(=O)c2ccc(C(=O)Nc3c(C)n(C)n(-c4ccccc4)c3=O)cc2)cc1 | 23.2% | –
70 | Cc1ccc(Cl)c(OCC(=O)N(C)CC(=O)Nc2ccc(N3CCOCC3)cc2)c1 | -13.6% | –
71 | CCc1ccccc1NC(=O)NCCN1CCCCC1 | -6.99% | –
72 | O=c1[nH]c(-c2cccs2)nc2ccccc12 | -0.761% | –
73 | C=CC(=O)Nc1ccc(Nc2ccnc(Nc3ccc(N4CCN(C)CC4)cc3)n2)cc1 | 29.9% [at 8.37 µM] | –
74 | O=C1/C(=C/c2ccc(F)cc2)SC(=S)N1CCCC(=O)N1CCCCC1CCO (stereo not drawn) | – | 11.2 µM (active)
75 | O=C(CSc1nnc(CN2CCCC2)n1-c1ccc(F)cc1)c1ccc2c(c1)OCO2 | -6.26% | –
76 | CC(=O)Nc1ccc(S(=O)(=O)Nc2nc(-c3ccc(C(C)(C)C)cc3)cs2)cc1 | 15.6% | –
77 | CCCc1cc(=O)[nH]c2nnc(SCC(=O)Nc3nnc(SCC)s3)n12 | 13.1% | –
78 | Cc1cc2nc3n(c2cc1C)CC1CC(C(=O)NCCC(C)C)N(C)C31 (stereo not drawn) | 20.5% | –

Row | Structure (SMILES) | activity change, negative = inhibition | Potency
79 | CCOC(=O)CSc1nnc(-c2cccc(Br)c2)o1 | 15.7% | –
80 | COc1ccc(S(=O)(=O)NC(C)C)cc1C(=O)NC1CCCCC1 | 6.33% | –
81 | Cc1ccc(C)c(N2CCN(C(=O)CCc3nc(-c4cccc(C(F)(F)F)c4)no3)CC2)c1 | 2.72% | –
82 | CC(=O)c1c(OCC(=O)N(C)C2CCCCC2)ccc2c(C)cc(=O)oc12 | -5.03% | –
83 | Cc1ccc(NS(=O)(=O)c2ccc(-c3coc(C)n3)cc2)c(C)c1 | – | 11.2 µM (active)
84 | CN(C)CCCNC(=O)c1ccc2[nH]c3ccccc3c2c1 | 7.15% | –
85 | O=C(COC(=O)Cn1[nH]c(=O)c2ccccc2c1=O)Nc1ncc(Cl)cc1Cl | 2.09% | –
86 | N#CCSc1nc2ccc(N3CCOCC3)cc2c(=O)n1CCc1ccccc1 | – | 10 µM (active)
87 | COc1cc(CN2CCC(C(N)=O)CC2)ccc1OCc1ccccc1 | -7.93% | –
88 | CCCCN(CC)C(=O)c1ccc2c(c1)OCO2 | 7.22% | –
89 | CC(=O)Nc1ccc(S(=O)(=O)Oc2ccc(Br)cc2C(=S)N2CCOCC2)cc1 | -17.6% | –
90 | O=C(O)c1ccc(Cn2cnc3c(=S)nc[nH]c32)cc1 | 9.47% | –
91 | NCCN1CCN2C(=O)CN(C(=O)c3ccccc3)CC12 (stereo not drawn) | -0.729% | –
92 | Cc1ccc(Cn2c(NC(=O)c3ccco3)nc3ccccc32)cc1 | -3.39% | –
93 | O=C(Nc1ccc(N2CCN(C(=O)c3ccccc3)CC2)c(Cl)c1)c1cccnc1 | – | 11.2 µM (active)
94 | Cc1cccc(NC(=O)c2ccc3c(=O)n(CC4CCCO4)c(=S)[nH]c3c2)c1 (stereo not drawn) | – | 11.2 µM (active)
95 | COc1ccc(CNc2ncnc3ccccc23)cc1 | – | 3.16 µM (active)
96 | COc1ccc(C(=O)C(C)OC(=O)c2cccc(S(=O)(=O)Nc3c(C)n(C)n(-c4ccccc4)c3=O)c2)cc1 (stereo not drawn) | 16.1% | –
97 | COc1cccc(CC2(CO)CCCN(Cc3ccc(OC(F)F)cc3)C2)c1 (stereo not drawn) | -16% | –
98 | Cc1cccc(-n2ncc(C#N)c2-n2cccc2)c1 | -13.2% | –
99 | COc1ccc(C2=NN(C(=O)CSc3nnnn3C)C(c3ccco3)C2)cc1 (stereo not drawn) | 0.807% | –
100 | COCCn1c(SC(C)C(=O)NC2CC2)nnc1-c1cccc(C)c1 (stereo not drawn) | 9.78% | –
101 | CCN1C[C@@H]2[C@@H]3C(=O)N(Cc4ccccc4)C(=O)[C@@H]3[C@](C)(C1=O)N2C(=O)c1ccc(C(C)(C)C)cc1 | 7.51% | –
102 | CCn1c(COc2ccccc2)nnc1SCC(=O)Nc1ccc2c(c1)OCCO2 | 6% | –
